Reference: PubChem BioAssay AID1823 (The Scripps Research Institute Molecular Screening Center, 2009)
Hit rate of the full screen: of about 16,000 compounds, about 70 (0.4%) were called active. This is one part of a sample in which actives are shown more often than they occur. Cut-off read from the data, not from the text of the source: active = inhibition above about 75%; inactive = the rest.

Assay: quenches luminol chemiluminescence in Nox1 counter-screen (AID 1823)
Settings: HRP/luminol/H2O2 chemiluminescence counterscreen; at 6.7 µM; active compounds read high

| Structure (SMILES) | inhibition |
| --- | --- |
| COc1ccc(C2CC(c3cccs3)=Nc3ccccc3S2)c(Cl)c1OC (centres undefined) | -0.88% (inactive) |
| N#CNC(N)=Nc1cc(Cl)ccc1Cl | -0.88% (inactive) |
| O=C(CN1CCOCC1)NNC(=O)c1cccs1 | 3.1% (inactive) |
| CCCCCCNC(=O)NCCCCCC | -3.83% (inactive) |
| COc1ccc2cc(/C(C)=N/OC(=O)Nc3ccccc3)ccc2c1 | -18.6% (inactive) |
| Cc1ccc(SCC(=O)Nc2ccc(F)cc2F)cc1 | -8.4% (inactive) |
| N/C(Cc1cccs1)=N\OC(=O)c1ccccc1 | -0.54% (inactive) |
| O=C(NCc1cccnc1)c1cnc2ccccc2n1 | -0.07% (inactive) |
| CC1=NOC(=O)/C1=C\c1ccccc1 | 3.43% (inactive) |
| Cc1cc(C)nc(NC(=S)c2ccc(NC(=O)/C=C/C(=O)O)cc2)n1 | -2.67% (inactive) |
| O=C(O)CC(CC(=O)Oc1ccccc1N1CCCCC1)c1ccccc1 (centres undefined) | -1.25% (inactive) |
| Cn1cccc1-c1n[nH]c(=S)n1-c1ccc(Cl)cc1Cl | 2.46% (inactive) |
| O=C1C(Cl)=C(Oc2cc(Cl)c(Cl)cc2Cl)C(=O)c2ccccc21 | 0.81% (inactive) |
| CC(C)S(=O)(=O)/C(C#N)=C/c1ccccc1OC(F)(F)F | -0.54% (inactive) |
| Cc1ccc(S(=O)(=O)NNC(=O)c2ccccc2N)cc1 | 37.9% (inactive) |
| O=C1COCC(=O)N1c1ccc2c(c1)OCO2 | -6.14% (inactive) |
| CCOC(=O)NC(=O)/C(=C/NCc1cccs1)C(=O)OCC | 1.42% (inactive) |
| COc1cc(OC)nc(S(C)(=O)=O)n1 | -4.97% (inactive) |
| O=C(CSc1nc2ccccc2o1)N1CCC(n2cccc2)CC1 | 10% (inactive) |
| O=C1c2ccccc2C(=O)N1CCCN1CCN(Cc2c(F)cccc2Cl)CC1 | -3.51% (inactive) |
| COc1cccc(C(=O)c2sc3nsc(SCc4ccc(F)cc4)c3c2N)c1 | 9.11% (inactive) |
| CN(C)c1cc(-c2cc(Cl)sc2Cl)oc(=O)c1Cl | -5.79% (inactive) |
| CCc1cccc(C)c1N(C(C)=O)C1=NCCC(=O)S1 | -4.86% (inactive) |
| O=[N+]([O-])c1cc(C(F)(F)F)ccc1OCCO | -3.63% (inactive) |
| c1ccc2sc(-c3csc(-c4ccc5c(c4)OCCO5)n3)nc2c1 | 3.06% (inactive) |
| O=C(Nc1ccccc1)Nc1nc2ccccc2s1 | -7.1% (inactive) |

| Structure (SMILES) | inhibition |
| --- | --- |
| O=C(/C=C/c1cccc2ccccc12)N1CCCCC1 | 2.1% (inactive) |
| N#C/C(=C\C=C\c1ccccc1)c1nc2ccccc2[nH]1 | 2.56% (inactive) |
| Cn1cc(Cl)c(/C=C(\C#N)C(N)=O)n1 | -6.34% (inactive) |
| O=S(=O)(Oc1cccc(C(F)(F)F)c1)c1cc(S(=O)(=O)c2ccccc2)cs1 | 3.95% (inactive) |
| Cc1noc(C)c1C(=O)N1CCOCC1 | -1.15% (inactive) |
| COC(=O)c1cnc(N2CCCN(C(=O)C3COc4ccccc4O3)CC2)nc1C(F)(F)F (centres undefined) | 1.21% (inactive) |
| O=C(Nc1ccccc1N1CCOCC1)C1CCN(c2nccc(C(F)(F)F)n2)CC1 | -1.03% (inactive) |
| N#C/C(=C\c1ccsc1Sc1ccc(Cl)cc1)S(=O)(=O)c1ccc(Cl)cc1 | 2.56% (inactive) |
| N/C(=N\OC(=O)c1cccc(Cl)c1)c1ccc2nonc2c1 | -0.67% (inactive) |
| COc1ccc(CCNC(=O)c2ccccc2-c2ccccc2C(=O)O)cc1OC | -7.76% (inactive) |
| CSc1n[nH]c(=O)n1-c1cccc(C(F)(F)F)c1 | 1.69% (inactive) |
| Nc1nc(C23CC4CC(CC(C4)C2)C3)cs1 | -1.09% (inactive) |
| CC(=O)N1c2ccccc2C=Cc2ccccc21 | 2.77% (inactive) |
| CCOC(=O)C(NC(=O)c1ccco1)(Nc1cc(C)ccn1)C(F)(F)F (centres undefined) | -2.71% (inactive) |
| CSC(C)C(=O)/C=C/N(C)C (centres undefined) | -4.32% (inactive) |
| O=C(Cn1nnc2ccccc21)NCCSCc1ccco1 | -2.68% (inactive) |
| O=[N+]([O-])c1ccc(-c2ccc(I)cc2)cc1 | -6.68% (inactive) |
| CCOC(=O)O/N=C(\N)c1ccc(Cl)cc1 | -3.37% (inactive) |
| O=C(Nc1ccccc1C(=O)NCc1c(F)cccc1Cl)c1ccccc1Cl | 4.86% (inactive) |
| O=C(O)CSC(SCC(=O)O)c1ccc2c(c1)OCO2 | 0.02% (inactive) |
| Cc1ccc(N=C2SC3(CC3)C(=O)N2c2ccc(C)cc2)cc1 | -0.15% (inactive) |
| O=C(Nc1ccccc1-c1ccccc1)c1cccs1 | 0.86% (inactive) |
| COc1cccc(NC(=S)NNC(=S)NC2CC3CCC2C3)c1 (centres undefined) | 5.57% (inactive) |
| Cc1c(N/N=C(\C#N)c2nc3ccccc3[nH]2)c(=O)n(-c2ccccc2)n1C | 7.97% (inactive) |
| CCCc1nc(N)ncc1C(=O)OCC | -1.66% (inactive) |
| Cn1cc(Br)c(-c2cccc(NC(=O)c3ccccc3Cl)c2)n1 | -4.85% (inactive) |

| Structure (SMILES) | inhibition |
| --- | --- |
| COC(=O)c1cc(S(=O)(=O)NCc2csc(-c3cccs3)n2)oc1C | 2.46% (inactive) |
| COc1cccc2c1c(NS(=O)(=O)c1cn(C)cn1)nn2C | -21.4% (inactive) |
| COc1ccc(/C(C)=N/Nc2c([N+](=O)[O-])cc(C(F)(F)F)cc2[N+](=O)[O-])cc1CC#N | -5.96% (inactive) |
| CC(=O)Nc1ccc(S(=O)(=O)NNc2c(Cl)cncc2Cl)cc1Cl | 10.2% (inactive) |
| CCCN(CCC)S(=O)(=O)c1ccc(C(=O)Oc2c(C)cccc2OC)cc1 | -5.62% (inactive) |
| O=C(Nc1ccc(F)cc1OC(F)(F)F)N1CCC(O)CC1 | -1.8% (inactive) |
| O=C(c1cc(-c2cccs2)on1)N1CCCCC1 | 3.17% (inactive) |
| Cc1[nH]c2ccccc2c1Sc1ccc(Cl)cc1 | -11.5% (inactive) |
| CCCCN1Cc2c(nc3cc(-c4ccccc4)[nH]n3c2=O)C1=O | 5.15% (inactive) |
| CC1CN(c2ccc(NC(=S)NCc3cccs3)cc2)CC(C)O1 (centres undefined) | -35.2% (inactive) |
| CCOC(=O)Cn1cc(Cl)ccc1=O | -6.12% (inactive) |
| CNC(=O)c1ccccc1Sc1ccccc1C(=O)NC | -0.03% (inactive) |
| O=C(NCc1csc(-c2cccs2)n1)Nc1ccccc1-c1ccccc1 | 0.51% (inactive) |
| COC(=O)c1sccc1NC(=S)Nc1ccc(C)cc1 | -25.1% (inactive) |
| CSc1sc(C(N)=O)cc1C#N | -6.88% (inactive) |
| Cc1nn(C)c(C)c1Sc1nccc(-c2cccnc2)n1 | -8.26% (inactive) |
| Cn1nnnc1SCC(=O)Nc1ccc(OC(F)(F)F)cc1 | -2.01% (inactive) |
| Cc1oc(-c2ccc(Cl)cc2)cc1C(=O)N1CCOCC1 | -4.96% (inactive) |
| OCCNC(=S)Nc1ccccc1-c1ccccc1 | 0.57% (inactive) |
| N#Cc1ccc(Oc2ccc(Cl)cc2)c([N+](=O)[O-])c1 | -1.59% (inactive) |
| CC1=NCCNC(C)=C1N1CCOCC1 | -0.98% (inactive) |
| O=c1[nH]/c(=C/c2ccc(OC(F)(F)F)cc2)c(=O)[nH]/c1=C/c1ccc(OC(F)(F)F)cc1 | 0.16% (inactive) |
| COCn1nnc2ccccc21 | 0.3% (inactive) |
| CC(=O)c1cc([N+](=O)[O-])c(NC2CCCCC2)s1 | 3.91% (inactive) |
| CO/N=C(/C)c1ccc2c(c1)CCO2 | -0.06% (inactive) |
| O=C(O)CCC(=O)Nc1ccc2c(c1)OCCCO2 | -0.93% (inactive) |

| Structure (SMILES) | inhibition |
| --- | --- |
| O=C(CCN1CCN(C(c2ccccc2)c2ccccc2)CC1)c1ccccc1 | -3.01% (inactive) |
| CCCCCCCN=C(C)c1ccccc1O | -3.37% (inactive) |
| Cc1c(C)c(C)c(CSC(=N)CC#N)c(C)c1C | -1.01% (inactive) |
| CC(C)N(C(=O)c1ccc(-c2ccccc2F)cc1)C(C)C | -5.07% (inactive) |
| O=c1[nH]c2c(=O)[nH]c(=S)[nH]c2nc1/C=C(\O)c1ccccc1 | -2.84% (inactive) |
| O=C(Nc1ccc(Cl)cc1)c1csc(COc2ccc3nonc3c2)n1 | 3.82% (inactive) |
| C/C(=N\NC(N)=S)c1ccncc1 | 15% (inactive) |
| CC(C)(C)NC(=O)[C@@H]1C[C@@H]2CCCC[C@@H]2CN1C(=O)c1ccno1 | -0.12% (inactive) |
| CCOC(=O)c1cc(CC)sc1NC(=O)c1cccnc1Oc1ccccc1 | 0.49% (inactive) |
| O=c1c2cc(-c3ccccc3)sc2nc2n1N=C(c1cccs1)CS2 | -0.02% (inactive) |
| CN(C(=O)Nc1ccc(Cl)cc1)n1cnc2ccccc2c1=O | -2.37% (inactive) |
| O=C(NCCO)NCCSc1ccc(F)cc1 | -2.48% (inactive) |
| CC1(C)CCc2cc(-c3ccnc(SCC(=O)c4ccccc4)n3)ccc2O1 | -4.62% (inactive) |
| Cc1c(S(=O)(=O)c2ccc(Cl)cc2)csc1C(=O)Nc1ccc2c(c1)OCCO2 | 0.51% (inactive) |
| O=C(Nc1ccc(C(F)(F)F)cn1)c1ccc(Oc2cc(Cl)cc(Cl)c2)o1 | 0.64% (inactive) |
| O=C(c1ccc(Oc2ccc(Cl)cc2)c([N+](=O)[O-])c1)N1CCCC1 | 2.31% (inactive) |
| O=C(O)CC1(CC(=O)Nc2ccc(N3CCCCC3)cc2)CCCCC1 | -6.38% (inactive) |
| CC(C)(C)c1ccc(C(=O)CC(N)=O)cc1 | 6.19% (inactive) |
| CSc1nc(-n2nc(C)cc2C)nc(-c2ccco2)c1C#N | 1.13% (inactive) |
| N#Cc1sccc1Br | 0.55% (inactive) |
| CCOC(=O)c1c(NC(=S)Nc2ccccc2)sc2c1CCN(C)C2 | 0.9% (inactive) |
| CC(C)NC(=O)NNc1c(Cl)cncc1Cl | -1.24% (inactive) |
| CCOC(=O)c1c(C)nn(-c2ncccc2NC(=O)Nc2cccc(Cl)c2Cl)c1C | -3.12% (inactive) |
| CSc1cccc(NC(=O)C(=O)NCCc2ccccn2)c1 | 3.62% (inactive) |
| CCCCCCCCCCCCCC#CC(O)C(N)CO (centres undefined) | 2.24% (inactive) |
| CS(=O)(=O)Nc1ccc(/C(N)=N/OC(=O)c2cccs2)cc1 | 2.83% (inactive) |
